Results filed as inconclusive are left out. Calls of active or inactive are those of the source. Calls come from the whole dose curve; as a rule, active = well fitted inhibition curve with a large enough effect; inconclusive = small, poorly fitted or top-dose-only effect; inactive = flat fitted curve, though single readings scatter.
Each molecule was assayed against Dual specificity protein kinase CLK4 (Homo sapiens) (UniProt Q9HAZ1) (assay: Confirmation Assay for Inhibitors of CDC-like Kinase 4 (Kinase-Glo Assay)). Settings: recombinant Clk4, Kinase-Glo ATP depletion luminescence; series mostly up to 47.7 µM.
Dual specificity protein kinase CLK4 (Homo sapiens), sequence (Q9HAZ1 whole entry, looked up): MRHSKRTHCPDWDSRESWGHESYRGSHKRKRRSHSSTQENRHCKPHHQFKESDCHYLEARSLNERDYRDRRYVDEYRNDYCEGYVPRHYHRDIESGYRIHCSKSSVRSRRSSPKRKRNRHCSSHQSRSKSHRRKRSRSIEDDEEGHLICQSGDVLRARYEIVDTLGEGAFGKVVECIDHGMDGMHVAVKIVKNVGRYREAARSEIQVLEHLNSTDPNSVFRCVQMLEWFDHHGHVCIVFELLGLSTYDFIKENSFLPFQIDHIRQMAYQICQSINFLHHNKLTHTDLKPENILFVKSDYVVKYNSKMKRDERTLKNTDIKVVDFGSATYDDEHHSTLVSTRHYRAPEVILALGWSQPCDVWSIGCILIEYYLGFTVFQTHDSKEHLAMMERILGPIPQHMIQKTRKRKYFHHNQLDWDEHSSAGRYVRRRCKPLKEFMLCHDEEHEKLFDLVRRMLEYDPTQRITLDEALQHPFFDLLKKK
Experimental: NIH Molecular Libraries Probe Production Centers Network [MLPCN] NIH Chemical Genomics Center [NCGC] MLPCN Grant: 1R03MH084827-01 Assay Submitter (PI): Tom Misteli NCGC Assay Overview: Clk4 (Invitrogen, cat# PV3839) was assayed using ATP and the RS repeat peptide (AnaSpec cat # 61722) as substrates. Following the Clk4 reaction, the remaining ATP levels were detected using Promega Kinase-Glo technology wherein the remaining ATP from the kinase reaction is detected using Ultra-Glo luciferase and D-luciferin which generates a bioluminescence signal from the ATP.
NCGC Assay Protocol Summary: Two uL/well of substrate-buffer solution (100 uM RS peptide, 1 uM ATP, 25 mM Tris pH7.5, 10 mM MgCl2, 0.5 mM EGTA, 2.5 mM DTT, 0.01% Triton X-100 final concentration) was dispensed into 1536-well, assay plates (Greiner, solid white medium-binding plates) with Aurora Discovery BioRAPTR Flying Reagent Dispenser (FRD; Beckton-Dickenson). Using a Kalypsys pin tool equipped with a 1536-pin tool, 23 nL of compound solution was transferred to the assay plate. One uL/ well Clk4-buffer solution (25 nM Clk4, 25 mM Tris pH 7.5, 10 mM MgCl2, 0.5 mM EGTA, 2.5 mM DTT, 0.01% Triton X-100, final concentrations) was then added using the FRD yielding a total kinase reaction volume of 3 uL/ well. After 4.5 hours of room temperature incubation, 3 uL Kinase-Glo reagent was added for a final assay volume of 6 uL/ well. Luminescence was detected with the ViewLux plate reader (Perkin Elmer, Waltham, MA) after 5 min incubation using a 5 second exposure time and 2x binning.

Potency, active:
Fc1cccc(CNc2ncnc3ccc(-c4ccccc4Cl)cc23)c1 11.2 µM
c1c[nH]c(CNc2ncnc3ccc(-c4ccoc4)cc23)n1 2.92 µM
CCOC(=O)c1ccoc1-c1ccc2ncnc(NCc3ncc[nH]3)c2c1 10.4 µM
c1cncc(-c2ccc3ncnc(NCc4cccs4)c3c2)c1 3.98 µM
c1csc(CNc2ncnc3ccc(-c4ccoc4)cc23)c1 0.184 µM
c1cncc(-c2ccc3ncnc(NCc4ccc5c(c4)OCO5)c3c2)c1 6.31 µM
Cc1cc(CNc2ncnc3ccc(-c4ccc5c(c4)OCO5)cc23)c(C)o1 0.119 µM
c1cncc(CNc2ncnc3ccc(-c4ccco4)cc23)c1 6.31 µM
CN(Cc1ccco1)c1ncnc2ccc(-c3ccoc3)cc12 0.316 µM
Fc1cccc(CNc2ncnc3ccc(-c4cccnc4)cc23)c1 3.98 µM
COc1cccc(-c2ccc3ncnc(NCc4ccc5c(c4)OCO5)c3c2)c1 1.41 µM
CCOC(=O)c1ccoc1-c1ccc2ncnc(NCCc3cnc[nH]3)c2c1 23.2 µM
Cc1csc(CNc2ncnc3ccc(-c4ccc5c(c4)OCO5)cc23)c1 0.141 µM
Fc1c(-c2ccc3ncnc(NCc4cccs4)c3c2)ccc2c1OCO2 0.0654 µM
c1cncc(CNc2ncnc3ccc(-c4cccnc4)cc23)c1 7.94 µM
c1csc(CNc2ncnc3ccc(-c4ccc5c(c4)OCO5)cc23)c1 0.0458 µM
Clc1ccccc1-c1ccc2ncnc(NCc3cccnc3)c2c1 10 µM
c1nc(NCc2ccc3c(c2)OCO3)c2cc(-c3ccc4c(c3)OCCO4)ccc2n1 2.24 µM
Cc1nc(CNc2ncnc3ccc(-c4sc(C)nc4C)cc23)cs1 1.64 µM
Cc1ccc(CNc2ncnc3ccc(-c4ccoc4)cc23)o1 0.519 µM
Cc1cccc(CNc2ncnc3ccc(-c4cccnc4)cc23)c1 3.55 µM
NCCNc1ncnc2ccc(-c3ccc4c(c3)OCO4)cc12 0.0733 µM
Cc1nc(CNc2ncnc3ccc(-c4ccc5c(c4)OCO5)cc23)cs1 0.0475 µM
Cc1csc(CNc2ncnc3ccc(-c4ccc5c(c4)OCCO5)cc23)c1 0.447 µM
c1coc(-c2ccc3ncnc(NCc4cccs4)c3c2)c1 0.823 µM
Cc1nc(CNc2ncnc3ccc(-c4ccoc4)cc23)cs1 0.232 µM
Cc1csc(CNc2ncnc3ccc(-c4cccnc4)cc23)c1 4.47 µM
CN(Cc1nccs1)c1ncnc2ccc(-c3ccc4c(c3)OCO4)cc12 0.0377 µM
Cc1nc(C)c(-c2ccc3ncnc(NCCc4cnc[nH]4)c3c2)s1 3.68 µM
Cc1cccc(CNc2ncnc3ccc(-c4ccc5c(ccn5C)c4)cc23)c1 39.8 µM
COc1cccc(-c2ccc3ncnc(NCc4cccc(C)c4)c3c2)c1 0.891 µM
Fc1cccc(CNc2ncnc3ccc(-c4cccc(Cl)c4)cc23)c1 7.08 µM
CCOC(=O)c1ccoc1-c1ccc2ncnc(NCc3ccc(C)o3)c2c1 5.82 µM
c1coc(CCNc2ncnc3ccc(-c4ccc5c(c4)OCO5)cc23)c1 0.0598 µM
Cc1occc1-c1ccc2ncnc(NCc3ncc[nH]3)c2c1 0.463 µM
CC(Nc1ncnc2ccc(-c3ccc4c(c3)OCO4)cc12)c1ccco1 (stereo not given) 0.119 µM
COc1cccc(-c2ccc3ncnc(NCc4cccc(F)c4)c3c2)c1 0.631 µM
Cc1cccc(-c2ccc3ncnc(NCc4cccs4)c3c2)c1 7.08 µM
Cc1ccsc1CNc1ncnc2ccc(-c3ccc4c(c3)OCO4)cc12 0.0336 µM
CCn1cnc(CCN(C)c2ncnc3ccc(-c4ccc5c(c4)OCO5)cc23)c1 1.3 µM

Reference: PubChem BioAssay AID1970 (National Center for Advancing Translational Sciences (NCATS), 2009)
